Source: PubChem BioAssay (National Center for Advancing Translational Sciences (NCATS))
Only some compounds are listed: those with a hit (about 8% of all), similar ones and a draw of the others.
ELG1 repair inh = qHTS screen for small molecules that inhibit ELG1-dependent DNA repair in human embryonic kidney (HEK293T) cells expressing luciferase-tagged ELG1 | HEK293T ELG1-luciferase reporter, luminescence, 16 h; DNA damage induced by 5-fluorouridine | Potency, µM (highest dose often 46.1 µM), for inactives: at the top dose activity change, negative = inhibition, most hits filed as inhibitors | 2.3% of 330,000 active | AID 504467, 2011; also: potency is read from the fitted curve at half-maximal effect; nearly all actives have a fitted effect of over 55% in size
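In this reporter screen, reduction of luminescence relative to DMSO vehicle indicated activity. Compounds and 5-fluorouridine were added together to 2,000 cells per well, incubated for 16 hr at 37 °C, then developed with ONE-Glo.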
RORg inh = qHTS for inhibitors of ROR gamma transcriptional activity | Nuclear receptor ROR-gamma (Mus musculus), P51450 | Drosophila S2 Gal4-RORgamma UAS-luciferase reporter, 20 h | Potency, µM (top dose mostly 53.6 µM), for the others: top-dose activity change, negative = inhibition, hits mostly inhibitors | 5.4% of 310,000 active; also: potency is read from the fitted curve at half-maximal effect; nearly all actives have a fitted effect of over 60% in size
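ROR gamma transcriptional activity was tracked as Gal4-UAS luciferase output in stably transfected Drosophila Schneider cells, with compound added 1 hr before 700 uM copper sulfate induction and a 20 hr ambient-temperature incubation.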
VP16 counter = VP16 counterscreen qHTS for inhibitors of ROR gamma transcriptional activity | Drosophila S2 Gal4-VP16 UAS-luciferase, luminescence, 20 h | Potency, µM (top dose mostly 53.6 µM), inactives show top-dose activity, negative = inhibition, hits mostly inhibitors | 3.5% of 310,000 active | AID 2546, 2010;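 also: Gal4-VP16 expression switched on by copper sulfate through the metallothionein promoter; potency is read from the fitted curve at half-maximal effect; nearly all actives have a fitted effect of over 50% in size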
Coupling enz = qHTS Assay for Inhibitors of Fructose-1,6-bisphosphate Aldolase from Giardia Lamblia: Coupling assay counterscreen; activity change, negative = inhibition, % at 58.2 µM, hits read low; 0.67% of 290,000 active; coupling enzyme system counterscreen, AmpLite Red fluorescence; AID 2472, 2010; in the data active = activity change below about -30%
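Counterscreen of the coupled detection system alone, without aldolase: glyceraldehyde-3-phosphate coupling enzymes plus AmpLite Red readout. Compounds at 57.5 uM final, 10 min RT preincubation, 20 min RT reaction, fluorescence 525/598 nm.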
TSHR antagonist = Antagonists of the Thyroid Stimulating Hormone Receptor: HTS campaign; Thyrotropin receptor (Homo sapiens), P16473; TSHR-expressing cells, TSH-stimulated cAMP HTRF, 2 h; hits give low values; AID 504810, 2011; 0.2% of 330,000 active; activity change, negative = inhibition, % at 11.5 µM;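 active = activity change below a set negative limit, meaning inhibition stronger than a set level, cut at about -70% in these data; inconclusive = activity change between two set negative limits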
Target sequence (P16473 whole entry, looked up): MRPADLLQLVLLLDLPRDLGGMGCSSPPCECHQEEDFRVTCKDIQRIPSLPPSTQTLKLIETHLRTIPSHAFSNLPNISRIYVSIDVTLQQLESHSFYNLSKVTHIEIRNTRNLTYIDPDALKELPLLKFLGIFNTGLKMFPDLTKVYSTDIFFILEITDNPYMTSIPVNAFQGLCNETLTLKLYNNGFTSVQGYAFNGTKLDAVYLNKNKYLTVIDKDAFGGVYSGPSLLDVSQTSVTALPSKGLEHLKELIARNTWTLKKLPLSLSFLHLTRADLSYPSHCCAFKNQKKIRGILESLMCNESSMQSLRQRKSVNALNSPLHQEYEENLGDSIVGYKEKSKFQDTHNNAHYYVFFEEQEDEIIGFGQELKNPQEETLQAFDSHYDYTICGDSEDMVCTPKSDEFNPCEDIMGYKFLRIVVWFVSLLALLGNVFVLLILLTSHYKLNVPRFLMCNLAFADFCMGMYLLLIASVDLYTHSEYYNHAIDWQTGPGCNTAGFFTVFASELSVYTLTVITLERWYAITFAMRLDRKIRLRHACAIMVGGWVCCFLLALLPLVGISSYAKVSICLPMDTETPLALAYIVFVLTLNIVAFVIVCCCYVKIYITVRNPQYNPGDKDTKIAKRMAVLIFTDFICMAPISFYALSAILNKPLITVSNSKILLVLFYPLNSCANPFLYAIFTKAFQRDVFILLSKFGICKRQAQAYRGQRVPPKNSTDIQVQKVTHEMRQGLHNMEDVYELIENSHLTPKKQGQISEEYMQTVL
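Read-out is FRET at 665 nm (cryptate excitation 337 nm) from a cryptate-tagged anti-cAMP antibody, competed by cell cAMP against cAMP-d2. Compounds are tested on freshly harvested TSHR cells challenged with 4nM TSH (EC80) for 2 hours at 37 deg C.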
* hit, by the source's call; ? = inconclusive; . = no result given; ! = repeats disagree; [ ] = remark or other dose. Unless noted, calls follow the shape of the dose curve; as a rule, active = well fitted curve in the direction sought with a large enough effect; inconclusive = small, poorly fitted or top-dose-only effect, or another doubt; inactive = no such curve, though single readings can be large; an effect the other way counts as inactive or inconclusive. % is scaled to controls: 0 for no effect and ±100 for the full control effect.

SMILES	ELG1 repair inh	RORg inh	VP16 counter	Coupling enz	TSHR antagonist
CCc1ccc(N2CN(Cc3ccco3)CNC2=S)cc1	-13%	3.5µM*	?	8	-2
CC(C)(C)[C@@H]1COC(=O)[C@H](Cc2ccc(F)cc2)CC/C=C\C[C@@H](CC(=O)NCCO)C(=O)N1	7%	.	.	.	-6
O=C(NC(=S)N1CCN(CCO)CC1)C12CC3CC(CC(C3)C1)C2	-5%	5%	-4%	2	18
Cc1cccc(C(=O)NC(=S)Nc2ccc3[nH]c(=O)[nH]c3c2)c1	-6%	-7%	0%	-2	2
Cn1c(/C=N/NC(=O)c2ccccc2Br)nc2ccccc21	-9%	-31%	-28%	3	32
COCCn1c(=S)[nH]c2cc(C(=O)N3CC(C)CC(C)C3)ccc2c1=O (stereo unspecified)	-14%	11µM*	?	1	-15
CCOC(=O)C1=C(N)Oc2ccc(Br)cc2[C@@H]1[C@@H](C#N)C(=O)OCC	.	6%	0%	0	.
COc1ccc(NC(=O)c2ccco2)cc1S(=O)(=O)N1CCCCC1	0%	18%	6%	.	2
Oc1c(N=Nc2ccccn2)ccc2ccccc12	?	0.11µM*	-74%	-8	1
Fc1cc(Cl)ccc1NC1=NCCCCC1	12%	0%	5%	0	0
Cc1ccc2nc(NC(=O)c3ccc(N4C(=O)CCC4=O)cc3)sc2c1	?	3%	-3%	9	28
CCN1CCN(CC(O)COC(c2ccccc2)c2ccccc2C)CC1 (stereo unspecified)	0%	-3%	0%	-4	-4
O=C(O)CCCc1nc(-c2ccc(Cl)cc2)no1	4%	0.35µM*	?	3	-9
Cc1ccc(-n2ncc3c(NNC(=O)c4ccco4)ncnc32)cc1C	?	3.5µM*	7.1µM*	.	-11
Oc1ccc(/C=C\c2cc(O)cc(O)c2)cc1	.	3.5µM*!	13µM*	1	.
COc1ccc(Nc2nc3ccccc3s2)cc1	?	?	2%	-5	5
COc1cccc(-c2csc(N3CCN(C(=O)Nc4ccccc4Cl)CC3)n2)c1	-7%	?	-5%	0	-14
COc1ccccc1-c1cc(C(F)(F)F)nc(S(=O)(=O)CCCC(=O)N2CCOCC2)n1	?	5.6µM*	7.1µM*	1	5
Cc1c(C(=O)Nc2nc3ccccc3[nH]2)cccc1[N+](=O)[O-]	?	7.9µM*	10µM*	0	5
OC[C@@H]1O[C@](CO)(O[C@H]2O[C@H](CO)[C@@H](O)[C@H](O)[C@H]2O)[C@H](O)[C@H]1O	.	6%	-1%	.	.
Cc1ccc2c(c1)N(CC(=O)NC1CCC(C)CC1)C(=O)c1cccnc1O2 (stereo unspecified)	-15%	-43%	-1%	3	-4
Cn1nc(-c2ccccn2)nc2c(=O)n(C)c(=O)nc1-2	?	0.45µM*	0.56µM*	-76*	13
CCC1=NN(C(=O)c2ccccc2O)C(O)(c2ccccc2)C1 (stereo unspecified)	-13%	5µM*	7.9µM*	5	-15
Cc1cc(C(=O)Nc2nc3ccc(S(C)(=O)=O)cc3s2)c(C)o1	?	1.1µM*	?	0	1
COc1ccc(N=c2oc3ccc(OC)cc3cc2-c2nc3ccccc3[nH]2)cc1	.	10µM*	-7%	0	.
SMILES	ELG1 repair inh	RORg inh	VP16 counter	Coupling enz	TSHR antagonist
CC1CN(C(=S)NC(=O)c2ccco2)CC(C)O1 (stereo unspecified)	6%	4µM*	20µM*	1	3
S=C1Cc2ccccc2C(c2ccc(Cl)cc2)N1 (stereo unspecified)	-14%	6.3µM*	5.6µM*	2	-9
CSC(=S)N/N=C/c1ccc(Br)cc1	1%	0.32µM*	1.8µM*	-2	2
CC1(C)c2[nH]c3ccccc3c2C[C@H]2C(=O)N(CCCCCO)CC(=O)N21	?	6%	-10%	0	3
COc1ccc(C(=O)COC(=O)Cn2cnc3ccccc3c2=O)c(OC)c1	5%	.	.	.	4
CC(C)(C)c1ccc(NC(=S)NCCc2ccccn2)cc1	?	0.5µM*	?	1	-2
Cc1ccc(C(C)C)cc1S(=O)(=O)NCc1ccccn1	?	14µM*	?	1	28
O=C(Nc1ccnn1C1CCN(C2CCCCC2)CC1)c1ccccc1	4%	-17%	0%	.	-2
CCC(C)NC(=O)c1cccc(OCc2c(C)noc2C)c1 (stereo unspecified)	-11%	-31%	3%	1	-5
CSc1nsc(NC(=O)Cc2ccccc2)n1	?	?	7.1µM*	1	-16
COc1ccc(OC)c(C2C(C(=O)c3cccs3)=C(O)C(=O)N2CCN2CCOCC2)c1 (stereo unspecified)	-15%	-7%	2%	-2	11
O=C(/C=C/c1cccc([N+](=O)[O-])c1)NC(=S)Nc1ccc(CN2CCOCC2)cc1	0%	13µM*	?	1	4
Cc1cccc(NC(=O)c2cc3ccccc3oc2=O)c1	?	2.8µM*	?	0	3
CCc1cc(=O)n2[nH]c(C)c(-c3ccc(OC)cc3)c2n1	1%	9%	-6%	0	24
CCSCCc1nnc(NC(=O)Nc2cccc(C(F)(F)F)c2)s1	?	?	18µM*	1	-45
CC(C)C1COC(c2cccn2Cc2ccccc2Cl)=N1 (stereo unspecified)	2%	?	7%	1	-5
O=C(O)c1ccccc1NC(=O)c1cc2ccccc2oc1=O	?	13µM*	?	-9	-15
O=C(Nc1ncc(Cc2ccccc2)s1)C1COc2ccccc2O1 (stereo unspecified)	?	10µM*	2µM*	.	16
CCCCOc1cccc(-c2cc(C(=O)NNC(=S)NCC)c3ccccc3n2)c1	?	-40%	?	-2	-18
COc1cc(NC(=O)Cc2nn(C)c(=O)c3ccccc23)cc(OC)c1	?	?	?	-2	-14
CCCC/C=C/[C@H](c1ccccc1)[C@H](CO)Cc1ccc([N+](=O)[O-])cc1	.	?	?	-6	.
